Sampled rows, rich in hits. Any-hit rate of the full collection: about 2.9%.
Cardio protect – myocardial damage modulation in H9c2 cells; H9c2 cardiomyocytes, H2O2 injury protection, ATPLite, 2 h; protection from H2O2 cell death, % at 20 µM; 360,000 compounds, 0.63% hits;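 active means compounds giving at least 50% protection of heart cells from peroxide-induced death in the single-dose screen, raw or plate-pattern-corrected value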;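 further: 0% = DMSO wells with peroxide and 100% = DMSO wells without peroxide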
TAG inh – inhibitors of triacylglycerol accumulation | AID 651582 | inhibition, % at 12.5 µM | H9c2 cells, Nile Red lipid (TAG) fluorescence; cells loaded with 200 µM oleic acid | 230,000 compounds, 0.66% hits;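 active means pattern-corrected inhibition of lipid staining of at least 50% with the nuclear-stain viability signal not falling by more than 50%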;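 further: 0% = DMSO wells and 100% = triacsin C control wells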
NadD block – blocks S. aureus nicotinate mononucleotide adenylyltransferase | purified NadD enzyme, colorimetric absorbance read-out | inhibition, % at 20 µM | 360,000 compounds, 0.78% hits | AID 602399; in the data active means inhibition above about 26%
A3A deaminase – human APOBEC3A DNA deaminase inhibition | P31941 | recombinant A3A, FAM/TAMRA ssDNA deamination fluorescence | inhibition, % at 20 µM | 330,000 compounds, 0.41% hits;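 active means at least 40% inhibition at 20 µM here, with at most 30% in a related deaminase screen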;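 further: plate controls were A3A with DMSO for no effect and wells lacking A3A enzyme for full effect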
Target sequence (P31941 whole entry, looked up): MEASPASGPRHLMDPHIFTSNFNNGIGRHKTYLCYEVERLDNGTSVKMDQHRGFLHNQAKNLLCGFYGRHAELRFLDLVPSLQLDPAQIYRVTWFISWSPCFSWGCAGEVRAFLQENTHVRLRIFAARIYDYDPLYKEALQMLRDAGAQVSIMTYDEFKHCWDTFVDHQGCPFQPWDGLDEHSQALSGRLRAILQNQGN
PfG6PD inh – PfG6PD (Plasmodium falciparum) enzyme inhibition | PfGluPho enzyme, NADPH resazurin-diaphorase fluorescence | inhibition, % at 20 µM | 350,000 compounds, 0.78% hits | AID 504690;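 active means inhibition reaching at least a set limit at 20 µM in the primary screen, cut at about 59% in these data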;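 further: 0% = DMSO wells with substrate and 100% = DMSO wells lacking glucose-6-phosphate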
A3G deaminase – inhibitors of human APOBEC3G DNA deaminase | Q9HC16 | recombinant A3G, ssDNA deamination FAM/TAMRA fluorescence | inhibition, % at 20 µM | 330,000 compounds, 0.28% hits;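 active means inhibition of at least 40% at 20 µM, with no more than 30% in the related APOBEC3A deaminase screen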;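 further: plate controls were DMSO wells with A3G for no effect and wells lacking A3G enzyme for full effect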
APOBEC3G confirm – confirmation of human APOBEC3G DNA deaminase inhibitors; inhibition, % at 20 µM; recombinant A3G ssDNA deaminase, UDG/FAM-TAMRA fluorescence; 890 compounds, 72% hits; shares compounds with A3G deaminase;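 active means inhibition reaching a set limit in any replicate at 20 µM, the limit being 80% of the first screen's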
UDG A3G counter – counter-screen for APOBEC3G inhibitors: E. coli UDG; AID 504715; shares compounds with A3G deaminase; 710 tested, under 10 active; inhibition, % at 20 µM; UDG counterscreen, FAM/TAMRA oligo fluorescence;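 active means compounds giving 40% or more inhibition at 20 µM in any one of the three replicates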;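 further: plate controls were DMSO wells with UDG and oligo for no effect and DMSO wells lacking both for full effect; inhibitors lower the FAM signal released by uracil excision and alkaline cleavage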
Target sequence (P12295 whole entry, looked up): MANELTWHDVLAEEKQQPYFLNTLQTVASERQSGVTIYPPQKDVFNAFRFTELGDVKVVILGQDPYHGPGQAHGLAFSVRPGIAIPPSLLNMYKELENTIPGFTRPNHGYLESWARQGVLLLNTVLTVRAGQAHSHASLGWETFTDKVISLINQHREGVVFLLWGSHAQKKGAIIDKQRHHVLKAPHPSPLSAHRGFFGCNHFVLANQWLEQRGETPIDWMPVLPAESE
* hit, by the source's call; nt = no result shown.

SMILES | Cardio protect | TAG inh | NadD block | A3A deaminase | PfG6PD inh | A3G deaminase | APOBEC3G confirm | UDG A3G counter
Cc1ccc(S(=O)(=O)N2C[C@H]3N(C(=O)OC(C)C)N(C(=O)OC(C)C)C[C@H](OC(=O)NCC4CCCCC4)[C@@]3(O)C2)cc1 | -5 | 19 | -2 | nt | 31 | nt | nt | nt
NC(=O)CSc1nc2cc(S(=O)(=O)N3CCOCC3)ccc2o1 | 5 | -7 | -2 | 3 | 55 | 43* | 24* | -2
CCCCCc1ccc(-c2ccc(/C=C/C(=O)O)cc2)nc1 | -11 | nt | 13 | 0 | -25 | 89* | -4 | nt
COc1ccccc1/C=N/NC(=O)c1ccccc1Cl | 0 | -9 | 0 | 2 | 9 | 1 | nt | nt
CC(C)(C)n1nnnc1C(c1cccnc1)N(Cc1ccccc1)Cc1ccco1 (stereo not drawn) | 0 | 16 | -5 | 1 | -6 | 41* | 1 | nt
CCCn1c(=O)c2c(C(=O)OCC)cc(-c3ccco3)nc2n(CCC)c1=O | -2 | nt | -3 | nt | -16 | nt | nt | nt
CC(C)CSc1n[nH]c(=S)s1 | -1 | 10 | 11 | -3 | 5 | 42* | 90* | 5
Cc1cccc(-n2ccnc2SCC(=O)Nc2nnc(C)s2)c1 | 2 | -4 | -7 | -2 | -12 | 49* | -5 | -4
S=c1[nH]nc(-c2cc(-c3ccccc3)n[nH]2)n1/N=C/c1cccc(Cl)c1 | -4 | 13 | 24 | -7 | 16 | 53* | 7 | 8
COc1cccc2cc(-c3n[nH]c(=S)n3C)oc12 | -3 | -9 | -5 | -9 | 29 | 54* | 80* | 2
CCc1cccc(NC(=O)C2CCN(c3ncnc4sc(C)c(C)c34)CC2)c1 | -3 | 2 | 18 | -3 | 11 | -6 | nt | nt
C=CCO/N=C(/C)c1ccc(Oc2cnccn2)cc1 | 2 | -21 | -2 | 0 | -4 | -5 | nt | nt
CCOC(=O)Cc1ccc(Nc2nc(NC)nc3ccsc23)cc1 | 0 | 4 | -5 | nt | nt | nt | nt | nt
O=C1CSc2ccc(S(=O)(=O)N3CCN(c4ccccc4F)CC3)cc2N1 | -11 | nt | 8 | 1 | 1 | 7 | nt | nt
CC(=O)Nc1ccc(NC(=O)Nc2ccccc2C)cc1 | -3 | -9 | -9 | 0 | -3 | 21 | nt | nt
CC(C)Nc1nnc(SCC(=O)Nc2ccc3c(c2)C(=O)c2ccccc2C3=O)s1 | 18 | nt | 17 | nt | 36 | nt | nt | nt
COc1cccc(CNC(=S)Nc2ccc3c(c2)c(=O)n(C)n3C)c1 | -2 | 3 | 2 | nt | nt | nt | nt | nt
Cc1cc(=O)oc2cc(NC(=O)C3CCCC3)ccc12 | -1 | 20 | -1 | -2 | 2 | 57* | 4 | 4
O=C(CSc1nnnn1-c1ccc2c(c1)OCCO2)N1CCN(C(=O)c2ccco2)CC1 | -2 | -33 | 4 | -1 | -5 | -4 | nt | nt
COc1cccc(CN2CCN(Cc3[nH]c4ccccc4c3C)CC2CCO)c1 (stereo not drawn) | -2 | nt | -6 | -2 | 2 | 51* | -8 | -8
O=C(NCc1ccccn1)c1ccccc1OCc1ccc(Cl)cc1Cl | 21 | -10 | 4 | -7 | -2 | -10 | nt | nt
CCCN1CCCc2ccccc21 | -19 | nt | 0 | -5 | 6 | -5 | nt | nt
COCCN(C(=O)COC(=O)CSc1ccccc1)c1c(N)n(Cc2ccccc2)c(=O)[nH]c1=O | -1 | 7 | -3 | 2 | -3 | -9 | nt | nt
S=c1[nH]nc(-c2ccco2)n1C1CCCCC1 | 0 | nt | -3 | -2 | 48 | 44* | 84* | 0
CCCOc1ccc(/C=C2\SC(N)=NC2=O)cc1OC | -3 | nt | -5 | -2 | 7 | -8 | nt | nt
